# Bioassay records from PubChem.
# Sampled rows, rich in hits. Any-hit rate of the full collection: about 9.6%.
# HCT116 bCat-KO: beta-catenin-lacking colon tumor cell growth suppression | HCT116 beta-catenin knockout viability, CellTiter-Glo, 60 h; hits give low values | viability, % at 10 µM | 1.5% of 140,000 active;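 active = viability at or under a set limit, the compound median less 4 SD, cut at about 6% in these data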
# HCT116 PTEN-null: PTEN-deleted cell growth suppression; HCT116 PTEN-null viability, CellTiter-Glo, 60 h; hits give low values; viability, % at 10 µM; 1.2% of 140,000 active;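 active = viability at or below a set limit, 4 SD under the median of all tested compounds, cut at about 3.7% in these data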;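 also: PTEN knockout HCT116 line with beta catenin targeted HCT116 as companion control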
# L major viab: reduces viability of Leishmania major promastigotes | 9% of 200,000 active | resazurin fluorescence viability | inhibition, % at 10 µM; in the data active = inhibition above about 50%;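 also: promastigotes grown with compound for 44 hours at 28 °C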
# INS promoter inh: TRM-6 insulin promoter activity inhibition. TRM-6 cells (human fetal islet line), insulin promoter-eGFP reporter, imaging; reporter expression induced with tamoxifen. inhibition, % at 2 µM. 0.9% of 130,000 active. AID 1273;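 active = inhibition above the mean plus 3 SD, with well images judged a real hit on visual review, cut at about 60% in these data, passing the limit was not always enough; inconclusive = inhibition over the cutoff but images rejected on review; inactive = inhibition not above the cutoff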
# Ins promoter up: MIN6 insulin promoter up-regulation | MIN6 insulin promoter-GFP reporter, high-content imaging; hits give high values | z-score at 5 µM | 0.3% of 190,000 active;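 active = z-score above 3 at 5 µM with at least 500 cells counted in the well; inconclusive = wells under 500 cells, flagged as cytotoxic or low count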
# Autophagy HCS: autophagy modulation, high-content screen; MEF GFP-LC3 puncta imaging; test concentration mostly 10 µM; calls only at 10 µM (by protocol); 0.98% of 190,000 active; AID 463193;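 active = percentage of spot-positive cells more than 3 SD above its plate mean, without a fluorescence outlier flag or 80% toxicity; inconclusive = no clear call, values can overlap the other calls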
# Hits are given with their value; - = inactive; ? = inconclusive; . = not tested or not shown; + = active, no number.
SMILES,HCT116 bCat-KO,HCT116 PTEN-null,L major viab,INS promoter inh,Ins promoter up,Autophagy HCS
Cn1ncc(Cl)c1C(=O)NCc1ccco1,.,.,-,.,-,-
CC(=O)N1CCN(c2nc(CC(C)C)c3c(c2C#N)CCC3)CC1,-,-,-,.,-,-
CN(C)CCN(C(=O)CCc1ccccc1)c1nc2c(F)cc(F)cc2s1,.,.,-,-,-,-
COc1ccc(/C=C/C(=O)NC(=S)Nc2ccccc2C(=O)NC2CCCCC2)cc1,-,-,91.1,-,-,-
CCN(CC)CCNC(=S)Nc1ccc2nc(N3CCCC3)cc(C)c2c1,.,.,86,-,-,-
COc1ccc(NC(=S)N(CCc2c(C)[nH]c3ccc(C)cc23)Cc2cccnc2)cc1,-,-,100,-,-,-
COC(=O)c1ccc(CSc2nc3ccccc3c(=O)n2-c2ccc(OC)c(OC)c2)o1,-,-,97,-,-,-
O=C(O)c1nsc(Cl)c1Cl,-,-,-,-,-,-
CCCCN(CCCC)c1nc(OC)nc(-n2nnc(C(C)=O)c2C)n1,-,-,63,-,.,-
Cc1cc(NC(=O)CSc2c3c(nc4ccccc24)CCC3)no1,-,-,-,.,-,-
CCCOC(=O)c1cccc(Nc2nc(-c3cccnc3)nc3ccccc23)c1,-,3.6,55.5,.,.,-
CCOC(=O)C1CCCN(Cc2nc(N)nc(Nc3ccc(OC)cc3)n2)C1 (centres undefined),-,-,-,-,-,-
Cc1c(Cl)cccc1-n1c(SCC(=O)NCc2cccs2)nnc1-c1ccncc1,-,-,-,91,-,-
CCOC(=O)c1c(-c2ccc(Cl)cc2)cn2ccccc12,-,-,-,-,-,-
Cc1ccccc1C1C(C#N)=C2NC(=O)c3c(sc4c3CCCCC4)N2C2=C1C(=O)CC(C)(C)C2 (centres undefined),-,-,-,.,-,-
Cc1[nH]c2ccccc2c1SCCNC(=O)c1ccc(S(=O)(=O)N2CCCC2)cc1,-,-,99,-,-,-
Cc1c(Cl)c(C(=O)NC2CCCC2)nn1C,-,-,-,.,.,-
COc1ccc(/C=C2\CCc3ccccc3C2=O)cc1Cn1nc(C)cc1C,-,-,74,-,.,-
CCOc1cc(CNCCN2CCOCC2)ccc1OCc1ccccc1Cl,.,.,98,.,-,-
OCCC1CN(Cc2ccc(C(F)(F)F)cc2)CCN1Cc1ccccc1 (centres undefined),.,.,-,.,-,-
CC(C)CCNC(=O)C(C)N(Cc1ccc(F)cc1)C(=O)c1ccc(CN2CCOCC2)o1 (centres undefined),.,.,-,-,.,-
CC1CCCCC1NC(=O)/C(C#N)=C/c1ccc(OCC(N)=O)cc1 (centres undefined),-,-,64,.,-,-
COc1cc(/C=N/n2cnnc2)ccc1OCCOc1ccccc1,-,-,-,-,-,-
O=C(NC(=S)Nc1ccc(N2CCOCC2)cc1)c1ccccc1,.,.,-,.,-,-
COc1ccc(-c2cc(C3CC3)nc(SCC(=O)c3cccs3)c2C#N)cc1,-,-,-,.,-,+
SMILES,HCT116 bCat-KO,HCT116 PTEN-null,L major viab,INS promoter inh,Ins promoter up,Autophagy HCS
O=C(Nc1ccc([N+](=O)[O-])c(NC(=O)C2CCCO2)c1)C1CCCO1 (centres undefined),-,-,-,-,-,-
Cc1cc(N2CCN(C)CC2)nc2ccc(NC(=O)c3ccc4c(c3)OCO4)cc12,-,-,100.5,-,-,-
COc1ccc(C(C(=O)NC2CCCCC2)N(C(=O)c2ccccn2)c2cccnc2)cc1 (centres undefined),.,.,-,-,-,-
Cn1ncc(Oc2ccc([N+](=O)[O-])cc2)c(Cl)c1=O,.,.,.,.,-,.
N=c1c2c(ncn1Cc1ccco1)Oc1cc(O)ccc1C2c1ccccc1 (centres undefined),.,.,.,.,-,.
CCOC(=O)c1c(-c2ccccc2)oc2ccc(O)c(CN(C)C)c12,-,-,100,-,-,-
Cc1ccc(N2C(=O)C3CC(c4ccccc4)=C4C5C=CC(C6C(=O)N(c7ccc(C)cc7)C(=O)C56)C4C3C2=O)cc1 (centres undefined),-,-,98,-,-,-
Cc1oc2cc(OC(=O)c3ccco3)ccc2c(=O)c1-c1nc2ccccc2n1C,-,-,-,-,-,-
CCCC(=O)Nc1cccc(S(=O)(=O)N(C)c2ccccc2)c1,-,-,67,-,.,-
C=CCc1ccccc1OCCCCN1CCCC1,-,-,76.7,.,-,-
COc1ccc(C(=O)NC(C(=O)NCC2CCCO2)C(C)C)cc1 (centres undefined),.,.,-,82,-,-
O=C(Nc1cccc([N+](=O)[O-])c1)C1C2CC/C=C\CCC21 (centres undefined),.,.,.,.,-,.
CCCCC1CCC(c2nc(-c3cccnc3)no2)CC1 (centres undefined),-,-,-,-,.,-
COc1ccc(CC(=O)Nc2nc3ccc(F)cc3s2)cc1S(=O)(=O)N1CCOCC1,-,-,90,-,-,-
CN(C)c1nc(Oc2ccc(C(=O)OCC(=O)Nc3ccccc3)cc2)nc(N(C)C)n1,-,-,-,-,-,-
COc1ccc(NC(=O)Nc2ccc(Cc3ccncc3)cc2)c(OC)c1,-,-,-,-,.,-
O=c1c2sccc2nc(SCc2ccc([N+](=O)[O-])cc2)n1Cc1ccccn1,-,-,63.2,-,-,-
COc1cc(C2Nc3cc(Cl)c(S(N)(=O)=O)cc3S(=O)(=O)N2)cc(OC)c1OC (centres undefined),-,-,-,-,.,-
Cc1ccc(N2C(=O)C3CC(c4ccccc4)=C4C5C=CC(C6C(=O)N(c7ccc(C)cc7C)C(=O)C56)C4C3C2=O)c(C)c1 (centres undefined),-,-,78,-,-,-
COc1ccc2[nH]c(=O)c(CN(C(=O)c3cccnc3)c3ccccc3)cc2c1,-,-,-,-,-,-
Cc1occc1C(=O)N1CCCC(CCC(=O)NCc2ccc(F)c(F)c2)C1 (centres undefined),.,.,-,.,-,-
C=C(C)C(=O)NC1=NN(c2ccccc2)C(=O)C1,-,-,-,.,-,-
CC12CCCCC1N(O)C(=O)C(=O)N2O (centres undefined),-,-,-,.,.,-
CCC(=O)NC(c1cccc([N+](=O)[O-])c1)c1c(OC(C)=O)ccc2ccccc12 (centres undefined),-,-,80,-,-,-
Cc1ccc(Cn2ccc(NC(=O)c3nc4ncccn4n3)n2)cc1,-,-,50.8,-,-,-
SMILES,HCT116 bCat-KO,HCT116 PTEN-null,L major viab,INS promoter inh,Ins promoter up,Autophagy HCS
Cc1ccc(N2C(=O)[C@@H]3C(c4cccnc4)=NO[C@@H]3C2=O)c(C)c1,.,.,.,.,-,.
Cc1ccsc1C1C(C#N)=C(N)OC2=C1C(=O)CCC2 (centres undefined),.,.,-,-,.,+
COc1cc(OC)cc(-n2nnnc2SCC(=O)Nc2ccc(C(C)=O)cc2)c1,-,-,-,.,.,+
Clc1ccc(OCCCn2ccnc2)c(Br)c1,-,-,95,-,-,-
Cc1cc(CNC(=O)c2cc(-c3ccccc3)nc3ccccc23)nn1C,.,.,-,.,-,-
Cc1cccn2cc(-c3ccc(S(=O)(=O)N4CCCCC4)cc3)nc12,.,.,-,-,-,+
CCC1Oc2ccc(C)cc2N(CC(=O)N(Cc2cccnc2)Cc2cccc(F)c2)C1=O (centres undefined),-,-,92.5,-,.,-
O=C(O)CSc1nc2ccccc2s1,.,.,.,.,-,.
